Records with an inconclusive call do not appear. The source made the active and inactive calls.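 Rule for the calls, unless noted: active = inhibition above the screen-wide mean plus 3 SD, about 51%; inactive = the rest.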

Test [1] is described as follows: rapamycin-like changes in RPL19A-GFP expression – cell-based, S. cerevisiae, multiplex flow cytometry, primary screen (AID 1862; in the data active = percent of DMSO control GFP below about 86%;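 note: lower values mimic rapamycin by blocking the RPL19A rise seen in DMSO cells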). As to conditions: S. cerevisiae RPL19A-GFP strain, flow cytometry fluorescence, 3 h; at 10 µM; stronger effect = lower value. In general terms: A flow cytometer gives signals particle by particle.
Test [2] can be described thus: TOR pathway GLN3 branch reporter MEP2-GFP changes – S. cerevisiae, multiplex flow cytometry, primary screen (AID 1867;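 active = GFP response, as percent of the DMSO control, above the screen-wide mean plus 3 SD, about 139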;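 note: median GFP channel fluorescence of barcode-gated MEP2-GFP cells measured by flow cytometry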). As to conditions: S. cerevisiae MEP2-GFP strain, 3 h, at 10 µM, stronger effect = higher value, 100% means same as DMSO wells.
The nature of test [3]: TOR pathway RTG branch CIT2 reporter changes – S. cerevisiae, GFP fusion, multiplex flow cytometry, primary screen (AID 1870;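 active = percent response above a set limit, the screen-wide mean plus 3 SD, cut at about 130% in these data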;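 note: barcoded CIT2-GFP strain pooled with four other GFP strains with rapamycin as positive control; median GFP fluorescence per well over plate mean of DMSO wells so 100% = DMSO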). As to conditions: S. cerevisiae CIT2-GFP expression, 3 h, at 10 µM, stronger effect = higher value.
The nature of test [4]: TOR pathway LAP4-GFP level changes – S. cerevisiae, multiplex flow cytometry, primary screen (AID 1873;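 active = GFP signal, as percent of the solvent control, above the screen mean plus 3 SD, about 149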). The note with it: S. cerevisiae LAP4-GFP expression, 3 h, at 10 µM, stronger effect = higher value.
A short description of test [5]: yeast AGP1-GFP level changes, GLN3 branch – cell-based, multiplex flow cytometry, S. cerevisiae, primary screen (AID 1887;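 active = GFP signal above the screen-wide mean plus 3 SD, that is over about 124.5% of the solvent control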;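 note: AGP1-GFP fusion strain of S. cerevisiae within a five-strain barcoded multiplex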). The note with it: 3 h, at 10 µM, stronger effect = higher value.
A short description of test [6]: reduced mouse 2C T cell binding to pMHC/ICAM-1 vesicles – MLPCN validation set, flow cytometry, LFA-1/ICAM-1 modulator project, pilot screen (AID 2523;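 active = response below a set limit, under 55% cells CD8-positive and vesicle-bound, and CD8 cells' 90th-percentile brightness under 279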;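 for vesicle binding response: mean PE anti-B7-1 fluorescence of CD8+ cells relative to row control; 100% = QL9-loaded vesicles with DMSO vehicle in the same plate row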). The note with it: 2C mouse CD8+ T cells, at 7 µM, stronger effect = lower value; double positive events: measured here: CD8+/vesicle+ event percentage.
For test [7], the target named is Integrin beta-1 (Homo sapiens) + Integrin alpha-4 (Homo sapiens) (UniProt P13612+P05556). Description: alpha4beta1 integrin LIBS antibody binding reduction – U937 cells, HUTS-21 mAb, flow cytometry, validation set, VLA-4 allosteric modulator project, pilot screen (AID 2674;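 active = inhibition above 50%, about 3 SD of the validation set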;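 note: antibody binding induced by the VLA-4 ligand LDV present at three times its Kd; 0% = LDV ligand with antibody and no compound and 100% = antibody without LDV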). The note with it: HUTS-21 LIBS mAb binding, at 6.7 µM, stronger effect = higher value, binding induced by LDV ligand.

Test [8] in a line: calorie-restriction mimetic ROS inhibitors, yeast – validation compound set, pilot screen (AID 2706;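 active = superoxide response below 65% of plate, a cut near 3 SD across the whole screen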;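 note: yeast exposed to compound for one week at 30 degrees C before staining; 100% = mean of all compound wells on the same plate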). As to conditions: S. cerevisiae aging, superoxide DHE fluorescence; at 10 µM; stronger effect = lower value.
Test [9] addresses Beta-adrenergic receptor kinase 1 (Homo sapiens) (UniProt P25098). Description: GRK2 binders displacing RNA aptamer, biochemical, validation, human GRK2, bead flow cytometry (AID 488806;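 active = aptamer binding inhibition above 30%, about 3 SD of noise from non-fluorescent compounds; inactive = inhibition at or below 30%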). As to conditions: bead-bound GRK2, FAM-aptamer displacement, at 10 µM, stronger effect = higher value.
In test [10] the target is Beta-2 adrenergic receptor (Homo sapiens) (UniProt P07550). The test is described as follows: agonist-induced loss of surface beta2AR – cell-based, FAP fluorogen, flow cytometry, validation set, pilot screen (AID 504459;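 active = percent response above 42, roughly 3 SD of non-fluorescent test compounds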;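 note: agonist-driven loss of surface beta2AR via internalization measured by FAP dye flow cytometry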). As to conditions: Am2.2-beta2AR cells, at 10 µM, stronger effect = higher value.
The target of test [11] is AP-2 complex subunit beta (Homo sapiens) (UniProt P63010). The test is described as follows: beta-arrestin/AP2 interaction blockers – biochemical, validation set, GST-AP2 beads, flow cytometry, pilot screen (AID 504541;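 active = inhibition above 54%, about 3 SD of non-fluorescent compounds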;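 note: AP2 carries R879A mutation and is captured from E. coli lysate; bead-bound FITC arrestin peptide fluorescence measuring arrestin peptide binding to AP2; 0% = DMSO wells and 100% = excess unlabeled arrestin peptide control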). As to conditions: FITC arrestin peptide, at 10 µM, stronger effect = higher value, AP2 beta2 appendage fragment, R879A mutant.
Test [12] is described as follows: cytosolic pH regulators acting via V-ATPase – S. cerevisiae, pHLuorin, HTS validation (AID 504600; in the data active = response above about 15%;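 note: plate controls were DMSO for no effect and reference compound for full effect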). The note with it: V-ATPase proton transport, at 10 µM, stronger effect = higher value.
In test [13] the test system is anti-desmoglein-3 scFv antibody binding to human DSG3. Description: blockers of pathogenic pemphigus antibody–desmoglein-3 binding – biochemical, validation compound set, bead-based, flow cytometry, pilot screen (AID 588368;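 active = binding below the plate cutoff, the plate median minus 3 SD, with a reading above zero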;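 note: signal is the median channel fluorescence of bead-bound GFP antibody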). As to conditions: Protein G beads, DSG3-Fc, scFv-GFP binding, at 10 µM, stronger effect = lower value.
Test [14] can be described thus: Nile Red efflux blockade in pump-expressing yeast – validation compound set, multiplex, phenotypic, pilot screen (AID 588506;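 active = efflux inhibition above 0.42, the validation set average plus 4 SD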;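 note: Nile Red retained in cells so higher fluorescence means more efflux inhibition; 0 = negative control wells and 1 = enniatin B 25 µM full block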). The note with it: S. cerevisiae pump-expressing triplex, Nile Red efflux flow cytometry; at 10 µM; stronger effect = higher value; the pumps come from Candida albicans.
The target in test [15] is ATP-binding cassette sub-family B member 6 (Homo sapiens) (UniProt Q9NP58). Description: blockers of ABCB6-driven porphyrin uptake – K562-ABCB6 cells, flow cytometry, validation set, pilot screen (AID 588550).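 Note: 0% = DMSO wells and 100% = benzethonium chloride 70 µM positive control.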 The note with it: K562-ABCB6 porphyrin accumulation, 1 h, at 10 µM, stronger effect = higher value.
A short description of test [16]: AML differentiation inducers, ER-HoxA9 marrow cells – cell-based, GFP/MAC1 double positive, flow cytometry, validation set, primary screen (AID 588685;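 active = differentiation response of at least 50%, scaled between solvent and reference control, from cells with both markers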;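 note: compound exposure lasts four days before antibody staining and flow analysis; 0% = DMSO wells and 100% = 5 µM fulvestrant positive control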). The note with it: stronger effect = higher value, normalized: vehicle 0, fulvestrant 100.

Chain of ATP-binding cassette sub-family B member 6 (Homo sapiens) (Q9NP58 whole entry, looked up): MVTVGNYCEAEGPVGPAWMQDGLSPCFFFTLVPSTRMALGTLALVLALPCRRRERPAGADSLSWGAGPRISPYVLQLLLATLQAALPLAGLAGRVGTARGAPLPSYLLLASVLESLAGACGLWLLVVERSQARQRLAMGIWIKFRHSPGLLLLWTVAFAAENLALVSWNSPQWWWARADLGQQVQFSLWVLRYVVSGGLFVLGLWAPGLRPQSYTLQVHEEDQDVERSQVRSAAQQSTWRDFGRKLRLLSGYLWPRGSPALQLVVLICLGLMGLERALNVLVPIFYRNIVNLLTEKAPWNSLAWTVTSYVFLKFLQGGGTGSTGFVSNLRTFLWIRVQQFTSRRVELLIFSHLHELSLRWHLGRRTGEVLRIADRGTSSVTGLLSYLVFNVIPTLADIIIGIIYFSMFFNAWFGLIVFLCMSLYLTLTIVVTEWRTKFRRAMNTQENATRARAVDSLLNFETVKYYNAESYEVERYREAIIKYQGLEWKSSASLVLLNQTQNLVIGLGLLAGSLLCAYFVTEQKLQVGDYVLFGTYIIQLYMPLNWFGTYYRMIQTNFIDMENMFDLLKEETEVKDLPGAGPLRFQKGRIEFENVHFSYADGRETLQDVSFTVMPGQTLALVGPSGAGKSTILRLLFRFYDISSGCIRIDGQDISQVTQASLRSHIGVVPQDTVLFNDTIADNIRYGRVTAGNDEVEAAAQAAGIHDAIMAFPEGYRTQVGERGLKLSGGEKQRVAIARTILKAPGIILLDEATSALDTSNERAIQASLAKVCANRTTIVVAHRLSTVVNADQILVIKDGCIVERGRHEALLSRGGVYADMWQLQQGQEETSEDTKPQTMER
Chain of Beta-adrenergic receptor kinase 1 (Homo sapiens) (P25098 whole entry, looked up): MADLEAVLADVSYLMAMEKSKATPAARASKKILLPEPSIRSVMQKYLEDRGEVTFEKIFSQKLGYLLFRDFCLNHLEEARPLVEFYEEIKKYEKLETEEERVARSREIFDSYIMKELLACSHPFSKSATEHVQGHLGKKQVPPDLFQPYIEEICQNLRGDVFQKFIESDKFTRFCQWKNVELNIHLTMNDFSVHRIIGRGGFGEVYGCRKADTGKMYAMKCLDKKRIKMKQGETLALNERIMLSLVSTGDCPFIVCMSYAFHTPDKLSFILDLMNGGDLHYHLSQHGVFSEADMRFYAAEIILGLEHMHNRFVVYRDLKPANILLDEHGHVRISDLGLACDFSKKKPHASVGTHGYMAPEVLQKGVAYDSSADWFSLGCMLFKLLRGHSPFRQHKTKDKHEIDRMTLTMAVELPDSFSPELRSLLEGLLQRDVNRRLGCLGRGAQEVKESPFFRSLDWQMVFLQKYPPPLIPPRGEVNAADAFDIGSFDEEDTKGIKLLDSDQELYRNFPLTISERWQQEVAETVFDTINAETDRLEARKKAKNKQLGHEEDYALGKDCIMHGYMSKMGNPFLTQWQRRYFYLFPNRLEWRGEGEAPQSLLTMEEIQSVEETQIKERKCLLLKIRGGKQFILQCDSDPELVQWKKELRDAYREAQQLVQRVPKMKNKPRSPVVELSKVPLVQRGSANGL
Chain of AP-2 complex subunit beta (Homo sapiens) (P63010 whole entry, looked up, the tested form may be a part, one chain of several): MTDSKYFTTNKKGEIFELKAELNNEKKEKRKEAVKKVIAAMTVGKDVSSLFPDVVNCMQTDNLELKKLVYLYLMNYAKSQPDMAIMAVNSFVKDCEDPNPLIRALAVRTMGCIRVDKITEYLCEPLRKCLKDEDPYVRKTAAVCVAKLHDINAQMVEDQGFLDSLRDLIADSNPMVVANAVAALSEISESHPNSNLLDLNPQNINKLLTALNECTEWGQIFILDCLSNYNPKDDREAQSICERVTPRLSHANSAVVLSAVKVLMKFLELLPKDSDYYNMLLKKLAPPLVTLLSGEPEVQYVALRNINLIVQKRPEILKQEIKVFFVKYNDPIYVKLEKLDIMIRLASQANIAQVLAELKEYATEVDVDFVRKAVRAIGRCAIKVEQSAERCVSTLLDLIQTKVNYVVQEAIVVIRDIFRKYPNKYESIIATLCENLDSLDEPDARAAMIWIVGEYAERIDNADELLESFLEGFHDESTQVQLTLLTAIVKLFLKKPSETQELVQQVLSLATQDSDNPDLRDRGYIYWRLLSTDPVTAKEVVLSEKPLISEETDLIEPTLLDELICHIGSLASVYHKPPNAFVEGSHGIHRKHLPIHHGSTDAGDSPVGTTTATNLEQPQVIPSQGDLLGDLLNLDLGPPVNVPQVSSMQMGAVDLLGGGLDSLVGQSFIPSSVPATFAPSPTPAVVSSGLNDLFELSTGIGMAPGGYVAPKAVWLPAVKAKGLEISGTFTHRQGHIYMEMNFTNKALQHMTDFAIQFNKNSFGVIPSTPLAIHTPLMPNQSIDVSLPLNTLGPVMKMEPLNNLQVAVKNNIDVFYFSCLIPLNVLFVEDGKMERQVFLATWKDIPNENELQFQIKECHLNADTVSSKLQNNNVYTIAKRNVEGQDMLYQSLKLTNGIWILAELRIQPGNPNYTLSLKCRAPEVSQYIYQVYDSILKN
Chain of Integrin beta-1 (Homo sapiens) + Integrin alpha-4 (Homo sapiens) (P05556 whole entry, looked up): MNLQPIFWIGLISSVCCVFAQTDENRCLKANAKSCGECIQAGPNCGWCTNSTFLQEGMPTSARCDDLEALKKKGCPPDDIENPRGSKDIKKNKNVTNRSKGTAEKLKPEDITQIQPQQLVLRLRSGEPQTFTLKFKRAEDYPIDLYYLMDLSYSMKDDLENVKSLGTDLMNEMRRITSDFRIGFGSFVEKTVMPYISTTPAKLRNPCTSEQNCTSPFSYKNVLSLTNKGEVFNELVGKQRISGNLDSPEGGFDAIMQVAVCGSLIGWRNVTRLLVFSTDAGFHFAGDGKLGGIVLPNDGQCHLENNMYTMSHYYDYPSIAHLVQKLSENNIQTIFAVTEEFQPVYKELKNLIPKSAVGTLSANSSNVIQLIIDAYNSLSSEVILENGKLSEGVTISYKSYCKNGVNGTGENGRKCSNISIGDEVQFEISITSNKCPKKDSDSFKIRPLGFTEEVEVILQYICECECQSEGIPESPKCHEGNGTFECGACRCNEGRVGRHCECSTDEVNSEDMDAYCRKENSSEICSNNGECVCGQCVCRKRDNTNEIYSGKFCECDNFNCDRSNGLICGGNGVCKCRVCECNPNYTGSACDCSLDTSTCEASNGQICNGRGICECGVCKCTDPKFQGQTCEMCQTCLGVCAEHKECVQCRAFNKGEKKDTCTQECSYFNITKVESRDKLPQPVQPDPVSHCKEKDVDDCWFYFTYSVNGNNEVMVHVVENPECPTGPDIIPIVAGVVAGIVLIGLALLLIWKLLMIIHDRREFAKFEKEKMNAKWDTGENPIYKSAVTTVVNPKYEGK
Chain of Integrin beta-1 (Homo sapiens) + Integrin alpha-4 (Homo sapiens) (P13612 whole entry, looked up): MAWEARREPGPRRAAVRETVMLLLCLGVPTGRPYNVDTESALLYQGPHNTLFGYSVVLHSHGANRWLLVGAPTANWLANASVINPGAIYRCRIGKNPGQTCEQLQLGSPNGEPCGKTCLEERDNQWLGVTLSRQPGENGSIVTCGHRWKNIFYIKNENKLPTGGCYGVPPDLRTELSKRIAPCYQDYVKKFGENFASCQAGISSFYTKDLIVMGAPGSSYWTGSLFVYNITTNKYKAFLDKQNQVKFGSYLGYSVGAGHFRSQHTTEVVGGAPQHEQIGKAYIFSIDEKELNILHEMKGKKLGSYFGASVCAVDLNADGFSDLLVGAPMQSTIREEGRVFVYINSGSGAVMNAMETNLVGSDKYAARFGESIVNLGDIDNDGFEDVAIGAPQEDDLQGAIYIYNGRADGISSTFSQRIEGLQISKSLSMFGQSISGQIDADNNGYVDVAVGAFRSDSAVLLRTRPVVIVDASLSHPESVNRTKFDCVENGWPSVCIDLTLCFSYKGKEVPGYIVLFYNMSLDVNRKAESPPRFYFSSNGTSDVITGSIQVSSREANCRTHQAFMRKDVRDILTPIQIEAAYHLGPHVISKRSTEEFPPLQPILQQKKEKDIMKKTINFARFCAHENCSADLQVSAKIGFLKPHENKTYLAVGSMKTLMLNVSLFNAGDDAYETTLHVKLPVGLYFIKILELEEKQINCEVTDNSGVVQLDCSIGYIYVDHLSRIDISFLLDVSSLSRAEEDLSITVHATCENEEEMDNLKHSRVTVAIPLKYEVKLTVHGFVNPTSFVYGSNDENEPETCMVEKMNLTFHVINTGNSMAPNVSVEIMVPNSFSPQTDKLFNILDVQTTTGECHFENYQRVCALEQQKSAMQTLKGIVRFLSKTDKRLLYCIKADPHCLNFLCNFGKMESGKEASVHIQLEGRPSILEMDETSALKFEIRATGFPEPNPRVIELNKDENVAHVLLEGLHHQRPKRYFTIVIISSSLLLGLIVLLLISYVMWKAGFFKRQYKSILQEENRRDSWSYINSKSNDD
Chain of Beta-2 adrenergic receptor (Homo sapiens) (P07550 whole entry, looked up): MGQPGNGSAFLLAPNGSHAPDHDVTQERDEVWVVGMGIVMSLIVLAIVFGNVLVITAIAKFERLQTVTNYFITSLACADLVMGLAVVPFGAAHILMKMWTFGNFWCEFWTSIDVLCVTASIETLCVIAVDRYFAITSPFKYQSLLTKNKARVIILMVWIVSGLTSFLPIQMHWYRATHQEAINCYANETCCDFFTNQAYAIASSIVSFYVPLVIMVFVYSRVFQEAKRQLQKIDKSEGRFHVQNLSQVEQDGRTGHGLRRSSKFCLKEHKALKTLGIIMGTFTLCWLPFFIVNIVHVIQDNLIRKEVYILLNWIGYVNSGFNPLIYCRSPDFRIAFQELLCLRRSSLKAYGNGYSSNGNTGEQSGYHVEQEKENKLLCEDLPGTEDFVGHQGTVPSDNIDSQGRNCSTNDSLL

On to `CCc1cc2c(=O)c(-c3nc(C)cs3)coc2cc1OC(C)C(=O)NCCO` (stereo not drawn), for which the percent of DMSO control GFP in test [1] was 90.2% (inactive). The GFP response vs DMSO in test [2] is 129% (inactive); in [4], 86.4% (inactive). Further, the percent response of DMSO control in test [3] was 107% (inactive). The GFP response, % of DMSO in test [5] is 92.4% (inactive). The compound also came in with a double positive events in [6] of 62.3%. In [6], the vesicle binding response is 143% (inactive). Also, the inhibition – broadly, the relative decrease from the control value, in per cent – is 9.37% (inactive) in test [7], -0.76% (inactive) in test [11] and 10% (inactive) in [15]. Besides, in [8], the superoxide response (% of plate) was 95.6% (inactive). Moreover, the aptamer binding inhibition in [9] was 3% (inactive). Moreover, the response in test [10] was 8.19% (inactive); in test [12], -0.12% (inactive). In addition, the binding (% of control) in test [13] is 101% (inactive). Further, the efflux inhibition (fraction of control) in [14] is -0.2 (inactive). The differentiation response in test [16] is -4.09% (inactive).
As to `CC(NC(=O)OCc1ccccc1)C(=O)N1CC(O)CC1C(=O)O` (stereo not drawn), in test [1], the percent of DMSO control GFP was 103% (inactive). Further, the GFP response vs DMSO was 112% (inactive) in test [2] and 105% (inactive) in test [4]. Also, in test [3], the percent response of DMSO control is 90.1% (inactive). For the same compound, in test [5], the GFP response, % of DMSO was 103% (inactive). In test [6], this compound displayed a double positive events of 62.9%. The vesicle binding response in test [6] is 182% (inactive). The results for the inhibition in [7], in test [11] and in test [15] were 6.4% (inactive), 31.1% (inactive) and 4% (inactive), respectively. Moreover, the superoxide response (% of plate) in test [8] was 97.5% (inactive). Moreover, the aptamer binding inhibition in test [9] was 3% (inactive). The response in test [10] is 9.77% (inactive); in test [12] it was -4.2% (inactive). For the same compound, the binding (% of control) in [13] was 99.5% (inactive). Moreover, the efflux inhibition (fraction of control) in [14] was 0.8 (active). In addition, in [16], the differentiation response is 29.6% (inactive).
For `CCc1cc(=O)oc2cc(OCc3nn[nH]n3)ccc12`, the percent of DMSO control GFP in test [1] was 102% (inactive). For the same compound, the GFP response vs DMSO is 100% (inactive) in test [2] and 96% (inactive) in test [4]. The percent response of DMSO control in test [3] was 96.6% (inactive). For the same compound, in test [5], the GFP response, % of DMSO is 100% (inactive). Also, the double positive events in test [6] amounted to 65.5%. The vesicle binding response in test [6] was 174% (inactive). The inhibition in [7] is -10.8% (inactive); in test [11], 9.23% (inactive); in [15], 14% (inactive). Also, the superoxide response (% of plate) in [8] was 106% (inactive). The aptamer binding inhibition in test [9] is 5% (inactive). Besides, the values for the response in test [10] and in test [12] were -3.63% (inactive) and -0.49% (inactive), respectively. For the same compound, the binding (% of control) in [13] was 103% (inactive). Further, the efflux inhibition (fraction of control) in test [14] is 0.02 (inactive). Besides, the differentiation response in test [16] was 0.24% (inactive).
On to `Cc1ccc(Cl)c(OCCCN(C)Cc2ccccc2)c1`, for which the percent of DMSO control GFP in [1] is 100% (inactive). For the same compound, the GFP response vs DMSO in test [2] was 96.6% (inactive); in test [4], 106% (inactive). Also, in test [3], the percent response of DMSO control was 98.3% (inactive). The GFP response, % of DMSO in test [5] is 106% (inactive). In [6], this compound gave a double positive events of 64.5%. Besides, the vesicle binding response in [6] is 161% (inactive). Moreover, the results for the inhibition in test [7], in [11] and in [15] were 13.4% (inactive), 0.6% (inactive) and 19% (inactive), respectively. Besides, in test [8], the superoxide response (% of plate) was 95% (inactive). In addition, in test [9], the aptamer binding inhibition was 2% (inactive). The results for the response in [10] and in [12] were -6.56% (inactive) and 0.72% (inactive), respectively. Besides, the binding (% of control) in test [13] was 112% (inactive). In [14], the efflux inhibition (fraction of control) is -0.26 (inactive). In addition, the differentiation response in test [16] is -6.96% (inactive).

For the origin of these results see PubChem BioAssay.
